Test results published in the supplement of paper PMC10338343.

Test system: MILI (PIWIL2) piRISC loaded with L1MC piRNA (26 nt)
Assay: pre-steady-state target cleavage rate (min^-1); guide: L1MC piRNA 5'p-UAACUAAAUACUAUGCAAGCUGUAGG; MIWI and MILI are mouse PIWI proteins and EfPiwi is from a freshwater sponge; tags in brackets are library labels; higher = faster piRNA-guided slicing of the target
Details: auxiliary factor: none (no GTSF1)
Summary of the method: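 For Cleave-'n-Seq, a transcribed, DNA-blocked target RNA library […] met 1 nM active affinity-purified piRISC with one synthetic guide at 33 °C for 0–8 or 0–960 min in HEPES–potassium acetate buffer, with or without 500 nM GTSF1 partner protein. Uncleaved targets were sequenced and normalised to depth and weakly complementary targets, with three trials pooled and k3 capped at 0.0001 min^-1. A burst-and-steady-state fit supplied the pre-steady-state cleavage rate.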
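Note: 1 nM active piRISC with 0.1 nM target library at 33 °C single turnover.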

pre-steady-state target cleavage rate, < 0.0001:
UCCUGGAUGUCGAUGCAUACUAUUUAGUAA
UCCUGGAACAGCUUGCAAUCAUAAAUCAAA [g14:g23:cont:t1A]
UCCUGGAUGUCGAACGUAUGUAUUUAGUA
UCCUGGAUGUCGAACGUAUGUAUUUCAGUUA
